Experimental findings from PubChem BioAssay are described below.

Each structure is given as a SMILES string. Entries with a potency or affinity are not part of this list. Inconclusive results are not listed. Unmarked numbers belong to inactive results. Unless noted, the rule behind the calls is not given here.

The nature of the first assay: cytotoxicity in PAX8-dependent RMG-1 cells, dose response, cell-based, cherry-pick (AID 687029;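 active = signal drop whose fitted half-maximal concentration is at most twice the top valid dose, in every test run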;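 note: cells exposed to compound for 96 hours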). The settings on record: RMG-1 viability, CellTiterGlo ATP luminescence, 96 h; series mostly up to 35 µM; activity change, negative = inhibition: at the top concentration. For orientation: In ATP-based viability assays light output follows the ATP content of the culture.
As to `N#CC(C#N)=NNc1ccc(-n2ccc(C(F)(F)F)n2)cc1`, the “activity change, negative = inhibition” value is 34.6%.

Take `CC1OC(OC2C=C3CCC4C(CCC5(C)C(c6ccc(=O)oc6)CCC45O)C3(C)CC2)C(O)C(OC2OC(CO)C(O)C(O)C2O)C1O` (centres undefined): the “activity change, negative = inhibition” value was 3.99%.

Turning to `COc1ccc(C[C@H]2NC[C@H](O)[C@H]2OC(C)=O)cc1`, the “activity change, negative = inhibition” value is 11.2%.

For the compound `CC12CCC(O)CC1CCC1C2CCC2(C)C(C3=CC(=O)OC3)CCC12O` (centres undefined), the “activity change, negative = inhibition” value is 12.9%.

`C=Cc1cc(OC)c2c(c1)c(=O)oc1c2cc(OC)c2c(O)ccc(C3OC(C)C(O)C(C)(O)C3O)c21` (centres undefined): the “activity change, negative = inhibition” value was 28.7%.

In the case of `CCCCCCCCCCCCn1ccc(=N)cc1`, the “activity change, negative = inhibition” value was 48.3%.

On to `CC(N)C(=O)NC1C2C(=C(O)CC(O)C2O)C(=O)OC1(C)C(Cl)Cl` (centres undefined), for which the “activity change, negative = inhibition” value was 23.8%.

For the compound `CC(=O)OC1CC(OC2C(O)CC(OC3C(O)CC(OC4CCC5(C)C(CCC6C5CC(O)C5(C)C(C7=CC(=O)OC7)CCC65O)C4)OC3C)OC2C)OC(C)C1OC1OC(CO)C(O)C(O)C1O` (centres undefined), the “activity change, negative = inhibition” value is 26.4%.

For `CC(=O)OC1CC(OC2C(O)CC(OC3C(O)CC(OC4CCC5(C)C(CCC6C5CCC5(C)C(C7=CC(=O)OC7)C(O)CC65O)C4)OC3C)OC2C)OC(C)C1OC1OC(CO)C(O)C(O)C1O` (centres undefined), the “activity change, negative = inhibition” value was 14.9%.

Regarding `COC(=O)C1=C(c2ccc(F)cc2OCc2ccccc2)C[C@@H]2CC[C@H]1N2C(=O)NCc1ccc(C(F)(F)F)cc1`, the “activity change, negative = inhibition” value is 23.9%.

Another assay is described as follows: inhibitors of CMV-promoter luciferase reporter, dose response, counter-screen for Pax8 inhibitor project, cell-based, HEK293, luminescence, dry powder (AID 743020;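 active = signal-lowering compounds whose fitted half-maximal concentration is at or below twice the top tested dose in every run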;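 note: HEK293 cells stably expressing the CMV luciferase reporter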). The settings on record: SteadyGlo luminescence, 24 h; series mostly up to 35 µM; activity change, negative = inhibition: at the top concentration.
With `CCC(C)(O)C(=O)OC1C(=O)OC2CC3C(C)=CC(=O)C(O)C3(C)C3C4(O)OCC23C1C(C)C4O` (centres undefined), the “activity change, negative = inhibition” value is 5%.

For the compound `CC1CC(C)(O)CC(C(O)CC2CC(=O)NC(=O)C2)C1=O` (centres undefined), the “activity change, negative = inhibition” value was 8.15%.

Regarding `CCCCN=C[C@]12CCC(O)CC1(O)CCC1[C@@H]2CC[C@]2(C)[C@H](C3C=CC(=O)O3)CCC12O` (some centres undefined), the “activity change, negative = inhibition” value was 2.86%.

On to `COc1ccc(-c2ccc([C@@H]3[C@@H](CO)N4CCCCN(C(=O)Cc5ccccc5)C[C@H]34)cc2)cc1`, for which the “activity change, negative = inhibition” value was 4.75%.

Regarding `C[C@]12CCC3C(CCC4=CC(O)CC[C@@]43/C=N/O)C1(O)CCC2C1=CC(=O)OC1` (some centres undefined), the “activity change, negative = inhibition” value is 1.84%.

As for `O=c1[nH]c2ccccc2n1C1CCN(C(c2cccs2)c2nnnn2-c2ccc3c(c2)OCCO3)CC1` (centres undefined), the “activity change, negative = inhibition” value was 8.26%.

Regarding `CCC(c1nnnn1Cc1ccccc1)N1CCC(n2c(=O)[nH]c3ccccc32)CC1` (centres undefined), the “activity change, negative = inhibition” value is -12.5%.

As to `O=C(Cc1ccccn1)N1CCCCN2[C@@H](CO)[C@@H](c3ccc(-c4ccc(F)cc4)cc3)[C@@H]2C1`, the “activity change, negative = inhibition” value was 0.293%.

A short description of a further assay: non-specific cell cytotoxicity, dose response, cytotoxicity control for PAX8 inhibitor project, plate reader, dry powder samples (AID 743021). The settings on record: cell line, non-specific cytotoxicity counter-screen; series mostly up to 35 µM; activity change, negative = cytotoxicity: at the top concentration. A general note: A counterscreen serves to expose hits that act by an unwanted route or on another target.
With `N#CC(C#N)=NNc1ccc(-n2ccc(C(F)(F)F)n2)cc1`, the “activity change, negative = cytotoxicity” value is 22%.

For `CC1OC(OC2C=C3CCC4C(CCC5(C)C(c6ccc(=O)oc6)CCC45O)C3(C)CC2)C(O)C(OC2OC(CO)C(O)C(O)C2O)C1O` (centres undefined), the “activity change, negative = cytotoxicity” value was -7.16%.

Consider `COc1ccc(C[C@H]2NC[C@H](O)[C@H]2OC(C)=O)cc1`, for which the “activity change, negative = cytotoxicity” value is 42%.

For `CC12CCC(O)CC1CCC1C2CCC2(C)C(C3=CC(=O)OC3)CCC12O` (centres undefined), the “activity change, negative = cytotoxicity” value is -34.6% [at 16 µM].

For the compound `C=Cc1cc(OC)c2c(c1)c(=O)oc1c2cc(OC)c2c(O)ccc(C3OC(C)C(O)C(C)(O)C3O)c21` (centres undefined), the “activity change, negative = cytotoxicity” value was 9.18%.

For the compound `CCC(C)(O)C(=O)OC1C(=O)OC2CC3C(C)=CC(=O)C(O)C3(C)C3C4(O)OCC23C1C(C)C4O` (centres undefined), the “activity change, negative = cytotoxicity” value is 42.6%.

As for `CC1CC(C)(O)CC(C(O)CC2CC(=O)NC(=O)C2)C1=O` (centres undefined), the “activity change, negative = cytotoxicity” value was 20.4%.

In the case of `CCCCCCCCCCCCn1ccc(=N)cc1`, the “activity change, negative = cytotoxicity” value was 30.7%.

Consider `CC(N)C(=O)NC1C2C(=C(O)CC(O)C2O)C(=O)OC1(C)C(Cl)Cl` (centres undefined), for which the “activity change, negative = cytotoxicity” value is -0.552%.

In the case of `C[C@@H]1O[C@@H](O[C@@H]2C=C3CC[C@@H]4C(CC[C@]5(C)[C@@H](c6ccc(=O)oc6)CC[C@]45O)[C@@]3(C)CC2)[C@H](O)[C@H](O)[C@H]1O` (some centres undefined), the “activity change, negative = cytotoxicity” value is 1.63%.

As to `CC(=O)OC1CC(OC2C(O)CC(OC3C(O)CC(OC4CCC5(C)C(CCC6C5CC(O)C5(C)C(C7=CC(=O)OC7)CCC65O)C4)OC3C)OC2C)OC(C)C1OC1OC(CO)C(O)C(O)C1O` (centres undefined), the “activity change, negative = cytotoxicity” value is 33.9%.

With `CC(=O)OC1CC(OC2C(O)CC(OC3C(O)CC(OC4CCC5(C)C(CCC6C5CCC5(C)C(C7=CC(=O)OC7)C(O)CC65O)C4)OC3C)OC2C)OC(C)C1OC1OC(CO)C(O)C(O)C1O` (centres undefined), the “activity change, negative = cytotoxicity” value was 7.71%.

For the compound `COC(=O)C1=C(c2ccc(F)cc2OCc2ccccc2)C[C@@H]2CC[C@H]1N2C(=O)NCc1ccc(C(F)(F)F)cc1`, the “activity change, negative = cytotoxicity” value was -16.1%.

As for `CC(C)(O)/C=C/C(=O)C(C)(O)C1C(O)CC2(C)C3CC=C4C(C=C(O)C(=O)C4(C)C)C3(C)C(=O)CC12C` (centres undefined), the “activity change, negative = cytotoxicity” value was 51.6%.

Consider `C[C@]12CC[C@H]3[C@@H](CC[C@]4(O)C[C@@H](O)CC[C@]34C=O)[C@@]1(O)CC[C@@H]2C1=CC(=O)OC1`, for which the “activity change, negative = cytotoxicity” value is 21.6%.

In the case of `O=C(Cc1ccccn1)N1CCCCN2[C@@H](CO)[C@@H](c3ccc(-c4ccc(F)cc4)cc3)[C@@H]2C1`, the “activity change, negative = cytotoxicity” value is -18.2%.

A further assay can be described thus: A549 cell cytotoxicity, dose response, cytotoxicity control, plate reader, cherry-pick, antagonist series (AID 743412).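 Note: 0% = neutral control wells and -100% = positive control wells.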 The settings on record: series mostly up to 26 µM; activity change, negative = cytotoxicity: at the top concentration.
As to `O=Cc1cn(Cc2cccc([N+](=O)[O-])c2)c2ccccc12`, the “activity change, negative = cytotoxicity” value was -2.49%.

As for `CNC(=O)Oc1cccc(-c2cn3cc(Cl)ccc3n2)c1`, the “activity change, negative = cytotoxicity” value is -7.66%.

As for `Clc1cccc(N2Cc3cc(-c4ccccc4)ccc3-n3nncc3C2)c1`, the “activity change, negative = cytotoxicity” value is 6.83%.

As for `COC(=O)c1ccc(NC(=O)CSc2nc3ccc(N4C(=O)C5C6C=CC(C6)C5C4=O)cc3s2)cc1` (centres undefined), the “activity change, negative = cytotoxicity” value is -6.13%.

For `O=C(O)c1nn(Cc2ccc(Cl)cc2Cl)c2ccccc12`, the “activity change, negative = cytotoxicity” value is 7.79%.
